A selection: hits, their analogues and other compounds. The true share with any hit is near 1.6%.
KCNQ2 inh – blocks the rat KCNQ2 potassium channel; AID 2156; B-score at 10 µM; hit rate 1.1% among 310,000; O88943; CHO-K1 KCNQ2, FluxOR thallium flux, 20 min; stronger effect = lower value;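 active = fluorescence ratio B-score at most minus 3 library SDs, with starting brightness B-score within 2 library SDs, cut at about -5.5 in these data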
Target sequence (O88943 whole entry, looked up): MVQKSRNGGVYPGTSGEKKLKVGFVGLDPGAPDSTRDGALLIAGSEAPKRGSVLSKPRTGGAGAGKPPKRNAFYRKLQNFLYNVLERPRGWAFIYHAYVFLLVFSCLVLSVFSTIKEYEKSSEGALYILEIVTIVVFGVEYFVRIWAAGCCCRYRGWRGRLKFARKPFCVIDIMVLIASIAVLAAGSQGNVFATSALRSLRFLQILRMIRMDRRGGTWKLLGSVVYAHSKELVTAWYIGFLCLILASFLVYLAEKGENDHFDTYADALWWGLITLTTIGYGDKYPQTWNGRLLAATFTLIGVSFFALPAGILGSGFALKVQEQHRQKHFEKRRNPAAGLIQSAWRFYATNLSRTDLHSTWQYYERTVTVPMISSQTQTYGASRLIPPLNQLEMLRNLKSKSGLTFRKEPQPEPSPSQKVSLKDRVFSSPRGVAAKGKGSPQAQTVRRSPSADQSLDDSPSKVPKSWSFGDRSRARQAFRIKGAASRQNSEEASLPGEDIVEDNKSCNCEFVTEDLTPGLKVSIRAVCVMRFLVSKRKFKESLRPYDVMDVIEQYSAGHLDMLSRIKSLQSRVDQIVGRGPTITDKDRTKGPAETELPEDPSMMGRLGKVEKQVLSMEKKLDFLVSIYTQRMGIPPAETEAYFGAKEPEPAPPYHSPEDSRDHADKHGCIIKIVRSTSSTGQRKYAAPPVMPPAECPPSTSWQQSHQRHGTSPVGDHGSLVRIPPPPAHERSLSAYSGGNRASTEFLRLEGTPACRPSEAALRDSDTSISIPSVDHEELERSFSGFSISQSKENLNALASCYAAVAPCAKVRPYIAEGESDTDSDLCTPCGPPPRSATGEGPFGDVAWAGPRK
KCNQ2 pot – enhances the rat KCNQ2 potassium channel; O88943; B-score at 10 µM; hit rate 0.54% among 310,000; CHO-K1 KCNQ2, FluxOR thallium flux fluorescence; stronger effect = higher value;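 active = fluorescence ratio B-score at least 3 SD of library B-scores, with initial fluorescence B-score within 3 of them, cut at about 5.3 in these data; same plate scores as AID 2156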;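 note: B-score of peak minus minimum over baseline fluorescence ratio after K+ and Tl+ stimulus; positive B-score means potentiation of KCNQ2 with more thallium influx and brighter signal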
Kir21 confirm – confirmation of mouse Kir2.1 potassium channel inhibitors | shares compounds with KCNQ2 pot | Kir2.1-expressing cells, FluxOR thallium flux fluorescence; stronger effect = lower value | Tl flux remaining, % of negative control (stronger effect = lower value), % at 10 µM | hit rate 41% among 2,300;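 active = Primary-screen hit whose thallium flux fell at least 3 control SD below untreated wells in both duplicates, with normal baseline fluorescence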
HEK293 Tl flux – parental HEK293 activity in Kir2.1 inhibitor counter-screen | shares compounds with KCNQ2 pot | FluxOR signal as % of negative control (100 = no effect), % at 10 µM | parental HEK293 cells, FluxOR thallium flux fluorescence; 0% = unstimulated blank wells | hit rate 19% among 2,300 | AID 2105;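 active = dye signal at least 3 control SD above or below untreated wells in both duplicates, raw fluorescence within 3, either direction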;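 note: percent is based on the flux ratio of peak minus minimum fluorescence over baseline F0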
CHO-K1 Tl ctr – counter-screen for KCNQ2 potentiators: effect in parental CHO-K1 cells. shares compounds with KCNQ2 pot. FluxOR thallium flux fluorescence; zero = vehicle mean+3SD, 100% = vehicle-minus-blank window. activity increase over 3SD of controls, % at 10 µM. hit rate 43% among 1,200. AID 2282;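 active = signal rise of at least 3 SD above the untreated control mean, in both duplicate wells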;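 note: counter screen of KCNQ2 potentiator hits so any rise reflects channel-independent effects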
KCNQ1 sel pot – human KCNQ1 counter-target activity of KCNQ2 potentiators | shares compounds with KCNQ2 pot | CHO KCNQ1 stable, FluxOR thallium flux fluorescence; beyond 3SD, as % of vehicle-control signal | activation over 3SD threshold, % at 10 µM | hit rate 28% among 1,200;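 active = fluorescence ratio rise of at least 3 SD of vehicle wells above their mean, in both replicate wells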
KCNQ2 pot conf – rat KCNQ2 channel potentiator confirmation; hit rate 68% among 1,200; CHO-KCNQ2 cells, FluxOR thallium flux fluorescence; potentiation, less the hit threshold, % at 10 µM; shares compounds with KCNQ2 pot;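 active = fluorescence ratio rising 3 SD or more over the vehicle control mean in both replicates, plus primary screen hit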;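 note: peak minus minimum thallium fluorescence divided by baseline after K/Tl stimulus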
Kir21 spec – tests whether KCNQ2 potentiators also affect mouse Kir2.1. HEK293 Kir2.1, FluxOR thallium flux fluorescence. shares compounds with KCNQ2 pot. activity over 3SD threshold, % at 10 µM. hit rate 2% among 1,200;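 active = fluorescence ratio rise of at least 3 SD above the vehicle-control mean, seen in both replicates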
KCNQ2 W236L MoA – KCNQ2 potentiators acting on retigabine-insensitive rat KCNQ2 W236L mutant | shares compounds with KCNQ2 pot | CHO KCNQ2-W236L, automated patch clamp current | current increase over 3SD of negative controls (%), stronger effect = higher value, % at 25 µM | hit rate 10% among 940 | AID 2558;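 active = current increase at least 3 SD of the untreated controls above them in both duplicate recordings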
Each line names hits and unclear results; the compound was inactive in the other large screens (follow-up assays come after a bar, where shown).

CCC/C=C1/CCCOC(C(=O)NCc2ccccc2)(C(F)(F)F)C1 (centres undefined)	none (no result: KCNQ2 pot)
CCC1CCCCN1CCCNC(=O)Cn1ncc2c(C)n(Cc3ccccc3Cl)c(C)c2c1=O (centres undefined)	none (no result: KCNQ2 pot)
CC(C)(OC1OC(CO)C(O)C(O)C1O)[C@H]1Oc2ccc3ccc(=O)oc3c2[C@H]1O (some centres undefined)	none
CCCCCC(O)(c1ccc(OC)cc1)C(CN1CCOCC1)c1ccccc1 (centres undefined)	KCNQ2 pot 6.2 | Kir21 confirm inactive | HEK293 Tl flux inactive | CHO-K1 Tl ctr 62 | KCNQ1 sel pot inactive | KCNQ2 pot conf inactive | Kir21 spec inactive | KCNQ2 W236L MoA inactive
CN(C)c1ccc(Nc2nc(N)c3ccccc3n2)cc1	none | Kir21 confirm 32.5% | HEK293 Tl flux inactive
C=CCOn1c(-n2nc(C)cc2C)nc2ccccc2c1=O	none (no result: KCNQ2 pot)
CCN(CC)c1ccc(NC(=O)c2cccc(F)c2)c(C)c1	KCNQ2 pot 17 | Kir21 confirm inactive | HEK293 Tl flux inactive | CHO-K1 Tl ctr inactive | KCNQ1 sel pot inactive | KCNQ2 pot conf 49 | Kir21 spec inactive | KCNQ2 W236L MoA inactive
c1cnc(N2CCN(Cc3c[nH]c4ccccc34)CC2)nc1	none (no result: KCNQ2 pot)
COc1ccc(/C=N/N2CCN(c3ccccc3OC)CC2)cc1OC	none
CN(C)CCC(=O)c1ccc(F)cc1	none (no result: KCNQ2 pot)
Clc1ccc2nc(C3CCN(Cc4ccccc4)CC3)[nH]c2c1	none (no result: KCNQ2 pot) | Kir21 confirm 41% | HEK293 Tl flux inactive
CC(=O)Nc1ccc(S(=O)(=O)Oc2cccc(N3C(=O)C4CCCCC4C3=O)c2)cc1 (centres undefined)	none
CCN(CC)c1ccc(NC(=O)C2CC3CCC2C3)cc1 (centres undefined)	KCNQ2 pot 22.8 | Kir21 confirm inactive | HEK293 Tl flux inactive | CHO-K1 Tl ctr 2.7 | KCNQ1 sel pot inactive | KCNQ2 pot conf 65.0 | Kir21 spec inactive | KCNQ2 W236L MoA inactive
O=C(O)c1ccccc1NC(=O)C(c1ccccc1)c1ccccc1	none
Cc1ccccc1Nc1nc(N)c2ccccc2n1	none
Cc1c(Cl)cnc(NC(=O)COC(=O)c2nn(C)c(=O)c3ccccc23)c1Cl	none
Cc1cc(NC(=O)CN2CC(C)OC(C)C2)n(-c2nc3ccccc3s2)n1 (centres undefined)	none (no result: KCNQ2 pot)
CCCC1=NN2C(=N)/C(=C\c3cc(C)n(Cc4ccccc4)c3C)C(=O)N=C2S1	KCNQ2 pot 12 | Kir21 confirm inactive | HEK293 Tl flux inactive | CHO-K1 Tl ctr 21 | KCNQ1 sel pot inactive | KCNQ2 pot conf inactive | Kir21 spec inactive | KCNQ2 W236L MoA inactive
CC(=O)c1ccc(C(=O)N2CCCC(CNC(=O)c3ccccc3Cl)C2)cc1 (centres undefined)	none (no result: KCNQ2 pot)
CN(C)CCNC(=O)C(=O)Nc1ccc2c(c1)N(S(=O)(=O)c1cccs1)CCC2	none
CNCc1ccccc1Sc1ccc(O)c(O)c1	none (no result: KCNQ2 pot) | Kir21 confirm 39% | HEK293 Tl flux inactive
O=c1c2ccccc2nc(-c2ccc(Cl)cc2Cl)n1O	none
Cc1ccc(S(=O)(=O)NCC(=O)OC(C)C(=O)c2ccccc2)cc1 (centres undefined)	none (no result: KCNQ2 pot)
O=S(=O)(Nc1ccc2c(c1)OCCO2)c1cnc[nH]1	none
COc1ccc(C(C(=O)NC(C)(C)C)N(C(=O)CCC(=O)Nc2cc(C)on2)c2cccc(F)c2)cc1 (centres undefined)	KCNQ2 pot 5.6 | Kir21 confirm inactive | HEK293 Tl flux inactive | CHO-K1 Tl ctr inactive | KCNQ1 sel pot inactive | KCNQ2 pot conf inactive | Kir21 spec inactive
Oc1c(Cl)cc(Cl)cc1C=Nc1ccc(Br)cc1	KCNQ2 pot 7.1 | Kir21 confirm inactive | HEK293 Tl flux inactive | CHO-K1 Tl ctr inactive | KCNQ1 sel pot 31 | KCNQ2 pot conf 16 | Kir21 spec inactive | KCNQ2 W236L MoA inactive
O=C(Cc1ccccc1)Nc1ccc(NC(=O)C2CCCCC2)nc1	none (no result: KCNQ2 pot)
COc1ccc(-c2cc3c(=O)n(CC(=O)NCc4ccc(Cl)cc4)ncn3n2)cc1	none
COc1cccc(OCC(O)CN2CCc3ccccc3C2)c1 (centres undefined)	none
COC(=O)c1ccc(CNCC(O)COc2ccc(-c3ccccc3)cc2)cc1 (centres undefined)	none (no result: KCNQ2 pot)
S=C(NCc1ccccc1)NCc1cccc(Cl)c1	none (no result: KCNQ2 pot)
N=c1c2c(ncn1CCCO)Oc1c(ccc3ccccc13)C2c1ccccc1 (centres undefined)	none (no result: KCNQ2 pot)
Cc1ccc(C)c(NC(=O)C2CC3CCC2C3)c1 (centres undefined)	KCNQ2 pot 21.4 | Kir21 confirm inactive | HEK293 Tl flux inactive | CHO-K1 Tl ctr inactive | KCNQ1 sel pot 1.6 | KCNQ2 pot conf 57.2 | Kir21 spec inactive | KCNQ2 W236L MoA inactive
